RORg inh: inhibitors of mouse ROR gamma transcriptional activity; Potency, µM (doses to about 53.6 µM), for the others: top-dose activity change, negative = inhibition, hits mostly inhibitors; actives 5.4% (n = 310,000); P51450; Drosophila S2 Gal4-RORgamma UAS-luciferase reporter, 20 h; further: nearly all actives have a fitted effect of over 60% in size
Target sequence (P51450 whole entry, looked up, the tested form may be a part): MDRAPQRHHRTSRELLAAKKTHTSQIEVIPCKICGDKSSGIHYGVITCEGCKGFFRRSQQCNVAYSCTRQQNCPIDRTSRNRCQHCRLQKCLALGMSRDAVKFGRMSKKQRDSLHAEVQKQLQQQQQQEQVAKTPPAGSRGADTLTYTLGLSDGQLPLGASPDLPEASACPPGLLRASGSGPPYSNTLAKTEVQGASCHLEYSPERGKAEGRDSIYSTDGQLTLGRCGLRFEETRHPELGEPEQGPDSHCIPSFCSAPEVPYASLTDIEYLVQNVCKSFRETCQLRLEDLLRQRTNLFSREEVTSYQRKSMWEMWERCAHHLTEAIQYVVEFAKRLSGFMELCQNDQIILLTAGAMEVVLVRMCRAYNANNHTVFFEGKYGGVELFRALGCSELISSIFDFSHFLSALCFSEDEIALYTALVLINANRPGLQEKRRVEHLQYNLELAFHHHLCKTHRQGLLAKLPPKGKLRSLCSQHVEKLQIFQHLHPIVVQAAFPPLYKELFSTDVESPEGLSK
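A Gal4/UAS one-hybrid system in insect cells: metallothionein-promoter Gal4–ROR gamma fusion plus Photinus luciferase reporter. Copper sulfate 700 uM final, 20 hr ambient incubation, luminescent detection after 10 min with reagent.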
ELG1 repair inh: inhibitors of ELG1-dependent DNA repair in HEK293T cells. HEK293T ELG1-luciferase reporter, luminescence, 16 h; DNA damage induced by 5-fluorouridine. Potency, µM (doses to about 46.1 µM), without a hit: top-dose activity change, negative = inhibition, actives largely listed as inhibitors. actives 2.3% (n = 330,000); further: nearly all actives have a fitted effect of over 55% in size
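DMSO vehicle served as the neutral condition. Each well held 2,000 cells given 5-fluorouridine plus compound; after 16 hr at 37 °C/5% CO2, ONE-Glo was added and luciferase measured 30 min later.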
VP16 counter: inhibits Gal4-VP16 luciferase reporter, ROR gamma counter-screen; AID 2546; Drosophila S2 Gal4-VP16 UAS-luciferase, luminescence, 20 h; Potency, µM (highest dose often 53.6 µM), inactives show top-dose activity, negative = inhibition, most hits filed as inhibitors; actives 3.5% (n = 310,000);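 further: Gal4-VP16 expression switched on by copper sulfate through the metallothionein promoter; nearly all actives have a fitted effect of over 50% in size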
TDP1 cell noCPT: qHTS for Inhibitors of human tyrosyl-DNA phosphodiesterase 1 (TDP1): qHTS in cells in absence of CPT; Potency, µM (doses to about 46.2 µM), without a hit: top-dose activity change, negative = growth inhibition, actives largely listed as inhibitors; actives 15% (n = 420,000); DT40 Tdp1-/- hTDP1 cells, no CPT, ATP luminescence, 48 h; AID 686978, 2013; further: nearly all actives have a fitted effect of over 55% in size
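Stably hTDP1-transfected Tdp1-null chicken DT40 cells were treated with library compounds minus camptothecin and grown for at least 48 hr at 37 °C, after which cellular ATP was quantified by luminescence.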
ALOX12 inh: inhibitors of human 12S-lipoxygenase ALOX12 | actives 1.1% (n = 580,000) | P18054 | Potency, µM (series often up to 108 µM), inactives show at the highest dose activity change, negative = inhibition, usual class: inhibitors | purified 12hLO, xylenol orange hydroperoxide absorbance | AID 1671190
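Purified human 12hLO at 150 nM in 25 mM Hepes, 0.01% Triton X-100, pH 7.0, preincubated 15 min at room temperature with compound. Reaction started with 40 uM arachidonic acid, 30 min at room temperature. Hydroperoxide measured by Fe-xylenol orange, 573/405 nm absorbance ratio.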
TDP1 cell CPT: DT40-hTDP1 cell growth loss with CPT | Potency, µM (doses to about 46.2 µM), for the others: at the top dose activity change, negative = growth inhibition, most hits filed as inhibitors | chicken DT40 Tdp1-/-;hTDP1 cells + 20 nM CPT, ATP luminescence, 48 h | actives 12% (n = 420,000); further: nearly all actives have a fitted effect of over 55% in size
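Chicken DT40 Tdp1-/- cells complemented with human TDP1, 400 cells/well, exposed to compounds plus 20 nM camptothecin for at least 48 h at 37 C; viability read as ATP content by CellTiter-Glo luminescence.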
Active calls of the source: *; ? = inconclusive; · = no result shown; [ ] = another dose, or the depositor's remark. Sampled rows, rich in hits. Any-hit rate of the full collection: about 15%. The call rests on the fitted dose curve; in most records, active means well fitted curve in the direction sought with a large enough effect; inconclusive means small, poorly fitted or top-dose-only effect, or another doubt; inactive means no such curve, though single readings can be large; an effect the other way counts as inactive or inconclusive. On the % scale 0 is the no-effect control and ±100 the full control effect; potency means the concentration at half of the fitted maximal effect.

SMILES | RORg inh | ELG1 repair inh | VP16 counter | TDP1 cell noCPT | ALOX12 inh | TDP1 cell CPT
CCCOc1ccc(NC(=O)COc2ccc(C)cc2)c2cccnc12 | · | · | · | · | 6.7% | ·
CCn1cc(S(=O)(=O)N2CC(Oc3ccccc3-c3noc(C)n3)C2)cn1 | · | · | · | · | -7.5% | ·
C=CCNc1n[nH]c(=S)s1 | · | · | · | 2.59µM* | ? | 5.17µM*
CCOC(=O)[C@H]1[C@H]2COc3ccccc3[C@@H]2N2C(=O)c3cc(Cl)ccc3NC(=O)[C@@]12C | · | 13.7% | · | ? | ? | ?
COc1cccc(C(=O)Oc2ccc(/C=N/Nc3ccc(C(=O)O)cc3)cc2OC)c1 | -10.6%[1.91 µM] | ? | 2.24µM* | 29.1µM* | 5.9% | ?
O=C(NC[C@H]1O[C@@H](CO)[C@@H](O)[C@H]1N1CCN(c2ccccn2)CC1)Nc1ccc(F)cc1F | · | · | · | · | 10µM* | ·
O=S(=O)(Nc1nc2ccccc2nc1NC1CCCC1)c1ccc2c(c1)OCCO2 | · | · | · | · | 1.6% | ·
CN(C)S(=O)(=O)c1ccc(Cl)c(C(=O)Nc2ccc(S(=O)(=O)N3CCOCC3)cc2)c1 | 0.0% | 16.4µM* | -5.5% | 9.2µM* | -0.1% | 10.3µM*
COc1cc(/C=N/NC(=O)CCC(=O)NCc2ccccc2)cc(OC)c1OC | 8.2% | -11.4% | -6.2% | -4.6% | 5.7% | -3.8%
O=c1c2ccccc2[nH]c(=S)n1CCCN1CCOCC1 | ? | 7.7% | -8.9% | 9.3% | -4.7% | 3.0%
Oc1ccc(-c2nc3ccccn3c2NCc2ccco2)cc1 | 21.4% | ? | -17.3% | ? | 0.1% | 4.9%
Cc1ccnc(NC(=O)c2nccnc2N)c1 | · | · | · | · | -80.6% | ·
O=C1C=C(Nc2ccc(Cl)cc2Cl)CC(c2ccco2)C1 (configuration not stated) | 14.5% | ? | -7.8% | 4.11µM* | ? | 3.66µM*
CCOc1ccccc1C(=O)N1CCC(n2nnc3cc(C(F)(F)F)ccc32)CC1 | 2.6% | 20.6µM* | -15.6% | ? | -24.3% | ?
COC(=O)Nc1c(C)cccc1C(C)C | · | · | · | · | 22.0% | ·
Cc1noc(C)c1[S+](=O)([O-])N1CCC2(Cc3ccccc3NC2=O)C1 (configuration not stated) | · | · | · | · | 42.6% | ·
O=C(CSc1ncnc2ccccc12)Nc1ccccc1OC(F)F | · | · | · | · | 12.0% | ·
Cc1oc(-c2ccccc2)nc1CC(=O)N1CCC(N2CCCCC2)CC1 | · | · | · | · | 5.5% | ·
CCOC(=O)C1CCCN(C(=O)c2cc(-c3ccc(OC)cc3)n[nH]2)C1 (configuration not stated) | · | · | · | · | 3.0% | ·
Cc1ccc2cccc(NC(=S)NC(=O)c3ccnn3C)c2n1 | ? | ? | ? | ? | 5.6% | ?
COc1cc2ccccc2cc1C(=O)Nc1cc(C)ccn1 | -23.4% | ? | 7.1% | ? | 14.8% | ?
Nc1c(-c2ccccc2)cnn1-c1ccc(C(=O)O)cc1 | 10µM* | ? | ? | -38.2% | 18.3% | -13.2%
CC(=O)Nc1ccc(NC(=O)c2ccc(-c3c(C)noc3C)c3ccoc23)cc1 | · | · | · | ? | -5.3% | 20.6µM*
CC(C)(C)OC(=O)NCCCC[C@H](NC(=O)c1[nH]cnc1C(=O)Nc1ccc(Cl)cc1)C(=O)OC(C)(C)C | ? | ? | ? | 16.4µM* | · | ?
COc1cccc(CCC(=O)N2CCCN(c3cc(-c4ccc(Cl)cc4)[nH]n3)CC2)c1 | · | · | · | · | -4.3% | ·
SMILES | RORg inh | ELG1 repair inh | VP16 counter | TDP1 cell noCPT | ALOX12 inh | TDP1 cell CPT
CS/C(N)=N/N=C/c1cc(Br)cc(Br)c1O | 0.631µM* | 1.3% | 2.51µM* | 16.4µM* | 7.5% | ?
COC(=O)c1ccc2nc(CO[C@H]3CN(C(C)=O)C[C@H]3F)[nH]c2c1 | · | · | · | · | 1.7%[176 µM] | ·
CCN1C(=O)[C@H]2[C@@H](c3ccc(-c4cccc(Cl)c4)cc3)N[C@@](C)(C(=O)OC)[C@H]2C1=O | · | ? | · | 13µM* | ? | 16.4µM*
COc1ccccc1CNC(=O)CCc1nc2ccccc2c(=O)[nH]1 | 3.6% | -8.6% | 13.1% | -26.4% | -16.7% | -14.3%
Cn1c(NC(=O)c2ccccc2)c(-c2cccs2)c(=O)c2ccccc21 | -1.0% | -2.0% | -3.3% | 16.4µM* | -8.5% | 14.6µM*
CCOc1ccc(OCc2ccc(C(=O)O)o2)cc1 | 10µM* | ? | 14.8%[0.365 µM] | -26.0% | 131.4% | -9.8%
Cc1ccc(C(=O)N2CCC3(CC2)CC(=O)N(c2ccccc2)c2ccccc2O3)cc1 | · | · | · | · | -0.8% | ·
COc1ccc(-c2nc3nc(N)nn3cc2C)cc1F | 8.1% | -8.5% | -13.1% | -0.2% | 4.6% | -19.0%
CC1(C)C2CCC1(C)C(SC(=N)N)C2 (configuration not stated) | · | · | · | ? | -1.8% | 20.6µM*
c1cnc2nc([C@H]3CCN(C4CCCCC4)C3)[nH]c2c1 | · | · | · | · | 71.1%[176 µM] | ·
Brc1ccc(OCc2cn3ccccc3n2)cc1 | 10µM* | ? | -4.3% | ? | -18.2% | -8.4%
Cc1ccc(SCC(=O)Nc2ccc(O)c(-c3nc4cc(C)ccc4o3)c2)cc1 | · | · | · | 20.6µM* | -13.5% | ?
COc1cccc(CCNC(=O)c2c(O)nc3cc(C)ccn3c2=O)c1 | · | · | · | 14.0% | -6.3% | 4.5%
Cc1ccc(CNC(=O)c2c(O)nc3ccccn3c2=O)cc1 | · | · | · | 29.1µM* | ? | ?
COc1cc(CNCCN2CCOCC2)ccc1OCc1ccc(Cl)cc1 | -13.3% | ? | -3.6% | ? | ? | 18.4µM*
CC(=O)Nc1cccc(-c2cc(NC(C)=O)c3ncc(-c4cccc(C(F)(F)F)c4)n3c2)c1 | · | · | · | 23.1µM* | -28.3% | 25.9µM*
CCOc1ccc(C(C)=O)cc1COc1cccnc1[N+](=O)[O-] | -26.6% | -18.8% | 2.9% | 6.51µM* | -12.6% | 6.51µM*
NNC(=O)c1sc2cc(C(F)(F)F)cnc2c1-c1cccnc1 | 14.1µM* | -0.6% | ? | -5.4% | 7.6% | 32.4%

Assay outcomes deposited in PubChem by National Center for Advancing Translational Sciences (NCATS).
